Source: PubChem
A selection: hits, their analogues and other compounds. The true share with any hit is near 10%.
KB-V1 MDR tox: KB-V1 MDR subline cytotoxicity | Potency, µM (doses to about 46.1 µM), actives largely listed as cytotoxic | KB-V1 MDR cells viability, CellTiter-Glo, 72 h | AID 1347076 | hit rate 3.4% among 400,000; also: % is scaled to controls: 0 for no effect and ±100 for the full control effect; nearly all actives have a fitted effect of over 60% in size
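Potencies derive from concentration-effect curves fitted to normalized luminescence (CellTiter-Glo) of KB-V1 cells treated for 72 h at 37 degrees C in phenol-red-free DMEM containing 10% FBS.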
KB-3-1 cytotox: KB-3-1 parental cell cytotoxicity; KB-3-1 viability, CellTiter-Glo ATP luminescence, 72 h; Potency, µM (top dose mostly 46.1 µM), usual class: cytotoxic; hit rate 1.4% among 400,000; AID 1347075; also: % is scaled to controls: 0 for no effect and ±100 for the full control effect; nearly all actives have a fitted effect of over 60% in size
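Using CellTiter-Glo luminescence, growth of non-resistant KB-3-1 adenocarcinoma cells is assessed 72 h after pin-tool compound addition at 37 °C. Normalized responses across the concentration series yield fitted curves.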
MCF10A rerep: DNA re-replication induction in MCF 10a cells; MCF 10A DNA re-replication, Hoechst nuclear intensity, 48 h; Potency, µM (highest dose often 46.1 µM), for the others: at the top dose activity, positive = re-replication, hits mostly activators; hit rate 2.9% among 350,000; AID 624296; also: % of control where 0% means no effect; nearly all actives have a fitted effect of over 50% in size
VP16 counter: Gal4-VP16 reporter inhibition counter-screen | Drosophila S2 Gal4-VP16 UAS-luciferase, luminescence, 20 h | AID 2546 | Potency, µM (series often up to 53.6 µM), for inactives: at the highest dose activity, negative = inhibition, actives largely listed as inhibitors | hit rate 3.5% among 310,000;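 also: Gal4-VP16 expression switched on by copper sulfate through the metallothionein promoter; % is scaled to controls: 0 for no effect and ±100 for the full control effect; nearly all actives have a fitted effect of over 50% in size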
SW480 rereplic: DNA re-replication induction in SW480 cells. SW480 DNA re-replication, Hoechst DNA content imaging, 48 h. hit rate 1.8% among 340,000. Potency, µM (series often up to 46.1 µM), inactives show at the highest dose re-replication activation, most hits filed as activators. AID 624297; also: % of control where 0% means no effect; nearly all actives have a fitted effect of over 55% in size
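250 cells/well; 23 nL cpd via pin tool; 48 hr, 37 C, 5% CO2; Hoechst 40 min; imager read of total nuclear intensity, ex 405/em 500-530 nm.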
RORg inh: blocks mouse ROR gamma transcriptional activity; P51450; Drosophila S2 Gal4-RORgamma UAS-luciferase reporter, 20 h; Potency, µM (series often up to 53.6 µM), without a hit: at the highest dose activity change, negative = inhibition, actives largely listed as inhibitors; hit rate 5.4% among 310,000; also: % is scaled to controls: 0 for no effect and ±100 for the full control effect; nearly all actives have a fitted effect of over 60% in size
Target sequence (P51450 whole entry, looked up, the tested form may be a part): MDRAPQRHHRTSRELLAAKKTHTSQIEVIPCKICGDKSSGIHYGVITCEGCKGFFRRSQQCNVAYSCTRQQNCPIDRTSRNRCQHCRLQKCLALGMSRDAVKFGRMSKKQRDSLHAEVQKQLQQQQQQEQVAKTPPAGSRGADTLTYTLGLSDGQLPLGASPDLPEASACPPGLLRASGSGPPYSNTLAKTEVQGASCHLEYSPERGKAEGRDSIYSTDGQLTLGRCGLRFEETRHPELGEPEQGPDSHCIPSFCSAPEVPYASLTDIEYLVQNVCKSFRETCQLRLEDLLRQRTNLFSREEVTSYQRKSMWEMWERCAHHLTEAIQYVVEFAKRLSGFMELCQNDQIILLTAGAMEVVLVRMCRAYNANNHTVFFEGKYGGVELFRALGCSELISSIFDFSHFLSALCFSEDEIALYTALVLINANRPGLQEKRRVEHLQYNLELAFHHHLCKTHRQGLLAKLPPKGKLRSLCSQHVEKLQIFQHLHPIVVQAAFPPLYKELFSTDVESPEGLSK
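A Gal4/UAS one-hybrid system in insect cells: metallothionein-promoter Gal4–ROR gamma fusion plus Photinus luciferase reporter. Copper sulfate 700 uM final, 20 hr ambient incubation, luminescent detection after 10 min with reagent.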
Starred values were filed as active, the others as inactive; i = inactive; u = inconclusive; x = not tested or not shown; ! = repeats disagree; [ ] = another dose, or the depositor's remark. Calls follow the shape of the dose curve; as a rule, active = well fitted curve in the direction sought with a large enough effect; inconclusive = small, poorly fitted or top-dose-only effect, or another doubt; inactive = no such curve, though single readings can be large; an effect the other way counts as inactive or inconclusive. Potency is read from the fitted curve at half-maximal effect.

SMILES	KB-V1 MDR tox	KB-3-1 cytotox	MCF10A rerep	VP16 counter	SW480 rereplic	RORg inh
CC(C)(C)c1ccc(N2C(=N)SCC2=O)cc1	i	i	3%	12%	u	5%
COC(=O)c1c(N)n(-c2ccc(NC(C)=O)cc2)c2nc3ccccc3nc12	i	i	0%	5%	-5%	14%
CC1=CC(C)(C)Nc2ccc(OC(=O)CN3C(=O)c4cccc5cccc(c45)C3=O)cc21	i	i	15µM*	-20%	u	-38%
Cc1cnc2ccc(I)cc2c1/C=C/c1ccc(N(C)C)cc1	u	12µM*	x	x	x	x
Clc1ccc(-c2cccs2)nn1	i	i	6%	-7%	2%	23%
Cc1ccc2oc(-c3ccc(Cl)c(NC(=O)c4ccc(OC(C)C)cc4)c3)nc2c1	i	i	x	x	x	x
C/C(=N\NC(=O)c1ccc2c(c1)OCO2)c1ccco1	i	i	3%	u	-6%	u
CN1CCN(S(=O)(=O)c2cccc(C(=O)N(Cc3nnc(-c4ccc(Cl)cc4)o3)C3CC3)c2)CC1	i	i	4%	x	6.5µM*	x
O=c1cc(N2CCCCC2)c(-c2ccccc2)nn1Cc1c(Cl)cccc1Cl	u	u	21µM*	-14%	19%	9%
S=c1[nH]nc(CN2CCCCC2)n1-c1ccc(Cl)cc1	i	i	-7%	u	1%	7.1µM*
Cc1ccccc1C=Nc1ccccc1C(N)=O	u	3.7µM*	3.3µM*	-4%	4.1µM*	45%
O=C1CCC[C@@H]2Cc3nc4cc5c(cc4cc3[C@@H]3CCN1[C@H]23)OCO5	18µM*!	i	-3%	x	-19%	x
Cc1ccc2cc(CN(CC3CCCO3)C(=O)NC3CCCCC3)c(=O)[nH]c2c1C (configuration not stated)	u	i	u	u	12%	3.2µM*
CCOC(CNC(=O)Cn1nc(C)c2ccccc21)OCC	i	u	0.73µM*	-5%	-38%	1%
Cc1cc(C(=O)Nc2nc3c(C)cccc3s2)c(C)o1	i	i	25%	u	0%	u
O=C1NC[C@@H](CCCCN2C[C@H](Cc3ccc(O)cc3)N(Cc3ccccc3)C(=O)C2=O)N(Cc2ccccc2)C1=O	i	i	x	x	x	x
CC1CCCCC1NS(=O)(=O)c1ccc(S(=O)(=O)NCc2ccncc2)cc1 (configuration not stated)	16µM*	i	21%	-27%	0%	9%
Cc1nc(N2CCOCC2)c2cc(-c3ccccc3)sc2n1	i	i	23%	-3%	0%[9.22 µM]	10%
COc1ccccc1N1CCN(c2ncnc3c2cnn3-c2ccc(C)cc2)CC1	i	i	x	x	x	x
COc1cccc(Cn2c(NCC(C)C)nc3c2c(=O)n(C)c(=O)n3C)c1	3.3µM*	i	u	u	-6%	26%
O=C(NC1CC1)c1nc2c(nnn2Cc2ccccc2Cl)c(=O)[nH]1	i	i	u	0%	17%	-8%
COc1ccccc1CNS(=O)(=O)c1cc(C(=O)N(C)Cc2cccnc2)c(Cl)cc1Cl	5.2µM*	u	4%	x	12%	x
CC(C)N(Cc1nc(-c2ccccc2)no1)S(=O)(=O)c1ccccc1	i	i	4%	7%	-2%	27%
CCOC(=O)NC(N(O)c1cccc(Cl)c1)C(Cl)(Cl)Cl (configuration not stated)	i	i	8%	8%	1%	5µM*
Cc1nc2ccc(C(=O)NCCCn3ccnc3)cn2c1N(C)C(=O)CCc1ccccc1	i	i	x	x	x	x
CCC1=Nc2cc(C(=O)NC3CCC(C)CC3)ccc2Sc2ccc(C)cc21 (configuration not stated)	4.1µM*	4.6µM*	x	x	x	x
CCCOc1ccc(C(=O)Nc2cccnc2)cc1	i	i	5%	-7%	-8%	28%[1.91 µM]
